PubChem BioAssay AID1159554 (Broad Institute, 2015)
Out of some 94,000 compounds screened, about 2,100 (2.2%) were called active. No stated cut-off is given here; in the data, active means activity change below about -80%; inconclusive means no clear call, values can overlap the other calls; inactive means above that. The sample as a whole holds a higher share of actives than the screen did.

experiment: Dd2 malaria parasite growth inhibition – SYBR Green fluorescence, single dose replicates, primary screen (AID 1159554); settings: P. falciparum Dd2 growth, 72 h, at 10 µM, hits give low values

| SMILES | activity change |
| --- | --- |
| C[C@H](CO)N1C[C@H](C)[C@@H](CN(C)C(=O)Cc2cccnc2)Oc2ncc(-c3ccncc3)cc2C1=O | 14.1% (inactive) |
| C[C@H](CO)N1C[C@H](C)[C@@H](CN(C)Cc2ccc3c(c2)OCO3)OCCCC[C@H](C)Oc2ccc(NC(=O)Nc3ccc(C(F)(F)F)cc3)cc2C1=O | -41.8% (inactive) |
| O=C(Nc1ccccc1)N[C@@H]1CC[C@H](CCn2cc(-c3ccccc3F)nn2)O[C@@H]1CO | -68% (inactive) |
| COc1ccc(S(=O)(=O)N(C)C[C@H]2OCCCC[C@H](C)Oc3ccc(NC(=O)CCC(F)(F)F)cc3C(=O)N([C@@H](C)CO)C[C@@H]2C)cc1 | -55.8% (inactive) |
| COc1ccc(NC(=O)N(C)C[C@H]2Oc3c(NC(=O)NC(C)C)cccc3C(=O)N([C@@H](C)CO)C[C@H]2C)cc1 | -84.2% (active) |
| COc1ccc2c3c([nH]c2c1)[C@H](CO)N(Cc1nccs1)CC31CCN(C(=O)C2CCC2)CC1 | -50% (inactive) |
| C[C@@H]1CN([C@@H](C)CO)S(=O)(=O)c2ccc(C#Cc3ccccc3F)cc2O[C@H]1CN(C)C(=O)c1ccc2c(c1)OCO2 | -85.3% (active) |
| COCC(=O)N1CC2(C1)[C@@H](c1ccc(-c3cccc(F)c3)cc1)[C@@H](CO)N2C(=O)COC | 13.9% (inactive) |
| CCC(=O)N1C[C@H]2[C@@H](c3ccccc31)[C@H](CO)N2Cc1ccccc1F | 0.398% (inactive) |
| C[C@H]1CN([C@@H](C)CO)C(=O)c2cc(/C=C/c3ccccc3)cnc2O[C@@H]1CN(C)C(=O)NC1CCCCC1 | -82.8% (active) |
| CC(C)NC(=O)Nc1ccc2c(c1)CC(=O)N([C@@H](C)CO)C[C@@H](C)[C@H](CN(C)CC1CC1)O2 | 1.75% (inactive) |
| C/C=C/c1ccccc1[C@H]1[C@@H](C#N)N(C(=O)Cc2ccccn2)[C@@H]1CO | 1.87% (inactive) |
| C[C@H](O)C#Cc1cnc2c(c1)C(=O)N([C@H](C)CO)C[C@H](C)[C@H](CN(C)C(=O)c1ccc(F)cc1)O2 | 8.85% (inactive) |
| Cc1ccc(S(=O)(=O)N(C)C[C@H]2OCCCC[C@@H](C)Oc3ccc(NC(=O)Nc4ccc(F)cc4)cc3C(=O)N([C@@H](C)CO)C[C@H]2C)cc1 | -68.1% (inactive) |
| CO[C@H]1CN(C)C(=O)c2cc(NS(C)(=O)=O)ccc2OC[C@@H](C)N(Cc2ccccc2)C[C@@H]1C | -41.2% (inactive) |
| C[C@H](CO)N1C[C@H](C)[C@@H](CN(C)CC2CCCCC2)Oc2ccc(NS(=O)(=O)c3cccs3)cc2CC1=O | -7.92% (inactive) |

| SMILES | activity change |
| --- | --- |
| COCC(=O)N1CCC2(CC1)CN(C(=O)Nc1ccccc1F)[C@@H](CO)c1c2c2ccc(OC)cc2n1C | -32.4% (inactive) |
| Cc1ccc(S(=O)(=O)Nc2ccc3c(c2)C(=O)N([C@H](C)CO)C[C@@H](C)[C@H](CN(C)Cc2ccccc2)OCCCC[C@H](C)O3)cc1 | -43.7% (inactive) |
| O=C1CN(S(=O)(=O)c2ccccc2)C[C@H]2[C@H](c3ccc(C#CCc4ccccc4)cc3)[C@@H](CO)N12 | -82.9% (active) |
| C[C@@H]1CN([C@H](C)CO)S(=O)(=O)c2ccc(C#Cc3ccncc3)cc2O[C@@H]1CN(C)S(=O)(=O)c1ccc(F)cc1 | -83% (active) |
| C[C@@H]1CCCCO[C@H](CN(C)C(=O)CCC(F)(F)F)[C@H](C)CN([C@@H](C)CO)C(=O)c2cc(NC(=O)CCCCCC(=O)Nc3ccccc3N)ccc2O1 | -41% (inactive) |
| CCC(=O)N1CC2(CN(Cc3ccc(Cl)cc3)C2)c2c([nH]c3cc(OC)ccc23)[C@@H]1CO | -23% (inactive) |
| COc1ccc2c3c([nH]c2c1)[C@@H](CO)N(C(C)=O)CC31CCN(Cc2ccccc2Cl)CC1 | -38.2% (inactive) |
| O=C(C[C@@H]1C[C@@H]2c3cc(NC(=O)c4ccc5c(c4)OCO5)ccc3O[C@@H]2[C@H](CO)O1)NCCc1ccccc1 | -3.19% (inactive) |
| CCCNC(=O)N1CCC2(CC1)CN(Cc1ccccc1)[C@H](CO)c1[nH]c3cc(OC)ccc3c12 | -59.4% (inactive) |
| COc1ccc(NC(=O)Nc2ccc3c(c2)C(=O)N([C@H](C)CO)C[C@@H](C)[C@H](CN(C)C(=O)Nc2ccc(C(F)(F)F)cc2)OCCCC[C@@H](C)O3)cc1 | -69% (inactive) |
| CCC(=O)N(C)C[C@H]1Oc2ncc(C#CC(C)C)cc2C(=O)N([C@@H](C)CO)C[C@H]1C | 34.1% (inactive) |
| C[C@@H]1CN([C@H](C)CO)C(=O)Cc2cc(NC(=O)Nc3ccccc3)ccc2O[C@@H]1CN(C)Cc1ccc(C(F)(F)F)cc1 | 2.2% (inactive) |
| CC(C)(C)[S@@](=O)N1Cc2cc(C(=O)NCc3ccc4c(c3)OCO4)nc(-c3cccc(-c4ccccc4)c3)c2[C@H]1CCO | -48.4% (inactive) |
| COc1ccc(C#Cc2ccc3c(c2)O[C@@H](CN(C)C(=O)Nc2cccc(OC)c2)[C@H](C)CN([C@H](C)CO)S3(=O)=O)cc1 | -89.8% (active) |
| COc1ccc2c3c([nH]c2c1)[C@H](CO)N(Cc1nccs1)CC31CCN(Cc2ccncc2)CC1 | -85.5% (active) |
